Screening data from PubChem.
Only some compounds are listed: those with a hit (about 2.8% of all), similar ones and a draw of the others.
Pol kappa inh-1: inhibitors of human DNA polymerase kappa | purified Pol kappa, fluorescent DNA synthesis assay, 10 min | Potency, µM (titrated, usually from 107 µM), without a hit: at the highest dose activity, negative = inhibition, hits mostly inhibitors | hit rate 0.53% among 400,000 | AID 588579; note: potency is the fitted concentration of half-maximal effect; % is set by controls: 0 for no effect and ±100 for the full control effect
Target sequence (Q9UBT6 whole entry, looked up): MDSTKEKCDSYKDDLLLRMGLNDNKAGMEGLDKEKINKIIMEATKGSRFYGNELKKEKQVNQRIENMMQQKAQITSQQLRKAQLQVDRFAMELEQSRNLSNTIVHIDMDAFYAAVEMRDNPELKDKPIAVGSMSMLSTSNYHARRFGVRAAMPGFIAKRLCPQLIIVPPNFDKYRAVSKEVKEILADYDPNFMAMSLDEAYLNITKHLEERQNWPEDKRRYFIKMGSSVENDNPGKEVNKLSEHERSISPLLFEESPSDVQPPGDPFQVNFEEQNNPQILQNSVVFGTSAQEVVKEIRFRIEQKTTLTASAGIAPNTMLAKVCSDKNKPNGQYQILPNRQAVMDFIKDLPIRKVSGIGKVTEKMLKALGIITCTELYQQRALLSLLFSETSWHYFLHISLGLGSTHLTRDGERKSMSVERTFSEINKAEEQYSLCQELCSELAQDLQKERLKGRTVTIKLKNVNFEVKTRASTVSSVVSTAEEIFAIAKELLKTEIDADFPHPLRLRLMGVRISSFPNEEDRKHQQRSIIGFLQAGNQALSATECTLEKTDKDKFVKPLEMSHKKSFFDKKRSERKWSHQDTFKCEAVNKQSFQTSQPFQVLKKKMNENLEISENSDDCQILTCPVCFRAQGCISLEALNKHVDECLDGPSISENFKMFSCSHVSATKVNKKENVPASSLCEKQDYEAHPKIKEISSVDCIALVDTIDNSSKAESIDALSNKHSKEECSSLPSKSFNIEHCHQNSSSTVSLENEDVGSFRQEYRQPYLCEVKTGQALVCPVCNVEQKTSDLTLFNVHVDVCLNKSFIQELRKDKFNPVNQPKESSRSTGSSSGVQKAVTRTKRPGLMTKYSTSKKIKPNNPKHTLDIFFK
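Pol kappa 10 nM + cpd, 15 min RT; start w/ substrate 50 nM final; fluorescence kinetic read, 0 and 10 min. Neg ctrl: buffer, no enzyme.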
Pol eta inh-1: DNA polymerase eta (human) inhibition | Q9Y253 | hit rate 1.2% among 390,000 | recombinant Pol eta, fluorescent DNA replication assay | AID 588591 | Potency, µM (highest dose often 114 µM), for the others: at the highest dose activity change, negative = inhibition, most hits filed as inhibitors; note: potency is the fitted concentration of half-maximal effect; % is set by controls: 0 for no effect and ±100 for the full control effect
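Fluorescent replication assay: 50 nM final substrate added after a 15 min room-temperature compound preincubation with 10 nM enzyme. Signal taken at 0 min and again at 10 min.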
Pol iota inh: DNA polymerase iota (human) inhibition; Q9UNA4; Pol iota fluorescent replication assay, 10 min; Potency, µM (titrated, usually from 115 µM), for the others: at the highest dose activity, negative = inhibition, usual class: inhibitors; hit rate 1% among 390,000; AID 588590; note: potency is the fitted concentration of half-maximal effect
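Fluorescent replication assay read twice, at 0 min and 10 min after adding 50 nM (final) substrate. Enzyme (10 nM) and compounds were first incubated 15 min at room temperature; enzyme-free buffer wells were negative controls.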
Pol beta inh: blocks human DNA polymerase beta activity | P06746 | Pol beta primer extension/strand displacement, fluorescence kinetic | Potency, µM (top dose mostly 114 µM), without a hit: at the highest dose activity change, negative = inhibition, most hits filed as inhibitors | hit rate 1.3% among 340,000 | AID 485314; note: potency is the fitted concentration of half-maximal effect; % is set by controls: 0 for no effect and ±100 for the full control effect
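Preincubation: enzyme (10 nM) with compound, 15 min, RT. Reaction: substrate added to 50 nM final. Reads: 0 and 10 min. Analysis: normalized, Hill fit.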
WRN helicase inh-1: inhibitors of human WRN helicase. Q14191. WRN helicase unwinding, fluorescent forked duplex, kinetic. Potency, µM (highest dose often 114 µM), for the others: at the highest dose activity change, negative = inhibition, usual class: inhibitors. hit rate 0.46% among 360,000. AID 651768; note: potency is the fitted concentration of half-maximal effect; % is set by controls: 0 for no effect and ±100 for the full control effect; nearly all actives have a fitted effect of over 55% in size
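Enzyme (20 nM final) and test compound sit together 15 min at room temperature before substrate addition. Substrate is a single-forked duplex oligonucleotide (100 nM) labelled with fluorophore and quencher, with 2 mM ATP; helicase unwinding raises red fluorescence, read kinetically.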
PI5P4K alpha inh: PI5P4K alpha (human) kinase inhibition; P48426; PI5P4Kalpha enzyme, ADP-Glo luminescence, 60 min; hits give low values; max response, %; hit rate 1.2% among 330,000; AID 652105; active = max response of -50% or lower; inconclusive = between -30% and -50%; inactive = -30% or higher; note: value at the top dose of about 77 µM; % is set by controls: 0 for no effect and ±100 for the full control effect
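Controls without substrate or without enzyme flank wells where PI5P4Kalpha converts substrate using 5 microM ATP (final). Incubation lasts 60 minutes at room temperature; ADP formed is read by ADP-Glo luminescence.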
TbPGK inh: TbPGK inhibition, hit validation | AID 686980 | Potency, µM (series often up to 57.5 µM), for the others: top-dose activity change, negative = inhibition, usual class: inhibitors | TbPGK coupled GAPDH assay, Kinase-Glo luminescence | hit rate 79% among 500 | shares compounds with Pol kappa inh-1; note: potency is the fitted concentration of half-maximal effect; % is set by controls: 0 for no effect and ±100 for the full control effect; nearly all actives have a fitted effect of over 65% in size
Pol iota confirm: Human Pol iota inhibitor confirmatory assay; shares compounds with Pol kappa inh-1; Pol iota primer extension, TAMRA/BHQ fluorescence; Potency, µM, actives largely listed as inhibitors; hit rate 77% among 1,500; note: potency is the fitted concentration of half-maximal effect
Pol kappa inh-2: confirmation of human DNA polymerase kappa inhibitors | shares compounds with Pol eta inh-1 | purified Pol-kappa, fluorescent strand-displacement substrate | Potency, µM, actives largely listed as inhibitors | hit rate 76% among 920 | AID 720501; note: potency is the fitted concentration of half-maximal effect
Pol eta inh-2: Pol eta (human) inhibition, cherry-pick confirmation; AID 720502; Pol eta primer extension, TAMRA/BHQ fluorescence, 10 min; shares compounds with Pol eta inh-1; hit rate 64% among 2,600; Potency, µM, most hits filed as inhibitors; note: potency is the fitted concentration of half-maximal effect
WRN helicase inh-2: confirmation of human WRN helicase inhibitors. Potency, µM (titrated, usually from 57.1 µM), for the others: top-dose activity, negative = inhibition, most hits filed as inhibitors. hit rate 63% among 610. WRN helicase DNA unwinding, fluorescence kinetic. AID 720497. shares compounds with WRN helicase inh-1; note: potency is the fitted concentration of half-maximal effect; nearly all actives have a fitted effect of over 65% in size
TO displacement: binds DNA, flagged in WRN inhibitor counterscreen; shares compounds with WRN helicase inh-1; thiazole orange DNA binding displacement, fluorescence; Potency, µM (doses to about 57.1 µM), for inactives: at the highest dose activity change, negative = inhibition, usual class: inhibitors; hit rate 10% among 610; AID 720499;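 note: drop in dye fluorescence marks compound binding to DNA; potency is the fitted concentration of half-maximal effect; % is set by controls: 0 for no effect and ±100 for the full control effect; nearly all actives have a fitted effect of over 60% in size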
BLM counter: counter-screen for WRN helicase inhibitors: human BLM helicase inhibition; shares compounds with WRN helicase inh-1; Recombinant BLM helicase DNA unwinding, red fluorescence; Potency, µM (doses to about 57.1 µM), for inactives: at the highest dose activity change, negative = inhibition, hits mostly inhibitors; hit rate 60% among 610; AID 720503; note: potency is the fitted concentration of half-maximal effect; nearly all actives have a fitted effect of over 60% in size
An asterisk follows results filed as active; ? = inconclusive; nt = no result given; ! = not active in a repeat; [ ] = remark or other dose. Unless noted, calls come from the whole dose curve; as a rule, active = well fitted curve in the direction sought with a large enough effect; inconclusive = small, poorly fitted or top-dose-only effect, or another doubt; inactive = no such curve, though single readings can be large; an effect the other way counts as inactive or inconclusive.

SMILES	Pol kappa inh-1	Pol eta inh-1	Pol iota inh	Pol beta inh	WRN helicase inh-1	PI5P4K alpha inh	Pol iota confirm	Pol eta inh-2	WRN helicase inh-2	TO displacement	BLM counter	others
COc1ccccc1CNC(=O)COC(=O)c1ccc([N+](=O)[O-])o1	-28.5%	?	?	nt	4.5%[11.6 µM]	6.9	nt	nt	nt	nt	nt
CCc1nc2ccc(C(=O)N3CCCCC3)cn2c1N(C)CCCc1ccccc1	nt	nt	nt	nt	-5.2%	-11.4	nt	nt	nt	nt	nt
Cc1[nH]c2ccccc2c1C(=O)C(C)Sc1nc2ccccc2c(=O)n1Cc1cccnc1 (stereo not drawn)	-6.5%	nt	4.0%	nt	nt	nt	nt	nt	nt	nt	nt
COc1ccccc1Nc1cc2ccccc2c(=O)[nH]1	nt	nt	nt	nt	nt	nt	42.3*	26.9*	nt	nt	nt
O=C(O)c1ccc2nc(-c3cc4cccc(O)c4oc3=O)[nH]c2c1	?	nt	?	8.91µM*	nt	nt	23.8*	21.3*	10.8µM*	19.2µM*	3.04µM*	Pol kappa inh-2=26.7*
O=C(O)C1NCc2[nH]cnc2C1c1ccccc1 (stereo not drawn)	nt	nt	nt	nt	nt	nt	59.7*	?	-27.0%	-2.7%	?
N=C1/C(=C\c2ccc(Br)o2)C(=O)N=C2SC(CC(=O)N3CCOCC3)=NN12	?	17.8µM*	15.8µM*	28.2µM*	35.5µM*	?	?	23.9*	?	-10.3%	?
Cc1n[nH]c(=S)n(NC(=O)/C=C/C(=O)Nn2c(=S)[nH]nc(C)c2=O)c1=O	8.91µM*	8.91µM*	?	20µM*	17.8µM*	?	21.2*	9.53*	?	-15.0%	21.5µM*	TbPGK inh=20.6µM*;Pol kappa inh-2=9.47*
O=C(O)c1ccccc1NS(=O)(=O)c1ccc(NN=Cc2ccccc2F)c([N+](=O)[O-])c1	?	28.2µM*	56.2µM*	nt	79.4µM*	?	?	60.1*	24.1µM*	?	21.5µM*
O=C(Nc1ccc(Br)cc1F)c1ncoc1-c1ccco1	-4.8%[60.1 µM]	-13.3%	?	1.4%	nt	nt	nt	nt	nt	nt	nt
COc1ccc(-c2oc3ncnc(NCCCN(C)C)c3c2-c2ccc(OC)cc2)cc1	-5.3%[60.1 µM]	-12.7%	-0.4%	?	-11.8%[11.6 µM]	-3.3	nt	nt	nt	nt	nt
O=C1COc2ccc(C(=O)COC(=O)c3ccc4ccccc4n3)cc2N1	-29.5%	?	?	?	?	-17.8	47.4*	?	13.6µM*	10.6%	8.57µM*
O=[n+]1c2c(n([O-])c3cc(F)c(N4CCCC4)cc31)CCC2	?	?	?	nt	?	-22.2	nt	?	nt	nt	nt
O=C(/C=C/c1ccco1)Nc1sc2c(c1C(=O)O)CCC2	?	79.4µM*	?	-82.9%	-3.2%[11.6 µM]	nt	nt	?	nt	nt	nt
CCC1=NN2C(=N)/C(=C/c3ccc(OS(=O)(=O)c4ccc(C)cc4)c(OC)c3)C(=O)N=C2S1	-29.8%	?	?	?	-10.4%[11.6 µM]	-16.1	nt	?	nt	nt	nt
CSc1ccc(/C=C2\C(=N)N3N=C(CC(=O)N4CCOCC4)SC3=NC2=O)cc1	?	-24.5%	?	3.2%	-3.6%[57.1 µM]	0.1	nt	nt	nt	nt	nt
CC(=O)c1c(C)oc(C)c1CSCc1ccc(C(=O)O)o1	31.6µM*	6.31µM*	7.94µM*	12.6µM*	?	nt	47.4*	?	9.61µM*	-3.6%	19.2µM*
COc1ccc(Cn2nnnc2CN(Cc2cc3cc(C)ccc3[nH]c2=O)C2CCCC2)cc1	-6.4%[60.1 µM]	-9.1%	19.1%	11.7%	-2.9%	nt	nt	nt	nt	nt	nt
O=C1CSc2nc3ccccc3n21	-16.0%	-3.7%	2.8%	-0.4%	-11.4%	nt	nt	nt	nt	nt	nt
O=C(COC(=O)c1ccc(Br)o1)Nc1ncc(Cl)cc1Cl	-42.2%	?	?	?	-26.9%	?	nt	nt	nt	nt	nt
O=C(CCN1C(=O)/C(=C/C=C/c2ccccc2)SC1=S)Nc1cccnc1	-4.3%	5.01µM*	?	20.0%	?	-21.0	9.47*	nt	?	10.0%	?
Cc1ccc(S(=O)(=O)N2[C@H](CC(=O)c3ccc(F)cc3)OC[C@@H]2C)cc1	nt	nt	nt	nt	-4.9%	-1.1	nt	nt	nt	nt	nt
O=C(c1ccc(=O)oc1)N1CCOCC1	50.1µM*	1.78µM*	?	5.01µM*	?	-2.9	nt	nt	5.41µM*	-0.7%	3.04µM*	TbPGK inh=4.11µM*
O=C1OC(c2ccc3c(c2)OCO3)=N/C1=C\c1ccc(C(=O)O)cc1	?	10µM*	?	?	?	-10.9	?	8.49*	19.2µM*	?	5.41µM*
O=C(Nc1ccc(Br)cc1)c1ccc(-n2cnnn2)cc1	-0.8%	-16.6%	?	15.0%	6.4%	2.8	nt	nt	nt	nt	nt
